Only some compounds are listed: those with a hit (about 1.8% of all), similar ones and a draw of the others.
PAD4 FP inh: human PAD4 inhibitors, primary screen, biochemical, fluorescence polarization, 1536-well format; Protein-arginine deiminase type-4 (Homo sapiens), Q9UM07; recombinant PAD4, RCA probe fluorescence polarization; inhibition, % at 6.36 µM; 330,000 tested, 0.41% active;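 active = percent inhibition above a cutoff equal to the mean of all tested compounds plus 3 SD, cut at about 15% in these data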;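 note: 0% = PAD4 with RCA probe and DMSO and 100% = probe without PAD4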
Fam108B inh: mouse Fam108B serine hydrolase inhibitors, primary screen, counter-screen for RBBP9 inhibitor project, biochemical, fluorescence polarization | 300,000 tested, 0.33% active | recombinant Fam108B, FP-Rh probe fluorescence polarization | AID 1947, 2009 | inhibition, % at 9.51 µM;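 active = inhibition above the screen mean inhibition plus 3 SD, computed separately per campaign, cut at about 18% in these data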;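 note: inhibitors lower polarization as less probe binds the enzyme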
LYPLA1 inh: LYPLA1 inhibitors, primary screen, counter-screen for PME1 inhibitor project, biochemical, fluorescence polarization, FP-Rh probe ABPP. recombinant LYPLA1. Acyl-protein thioesterase 1 (Homo sapiens), O75608. inhibition, % at 5.9 µM. 320,000 tested, 0.16% active;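 active = inhibition above the mean of all tested compounds plus 3 SD, set per campaign, cut at about 14% in these data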;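 note: inhibitors block serine hydrolase probe labeling of LYPLA1 so polarization falls; 0% = enzyme with DMSO and 100% = wells lacking LYPLA1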
GSTO1 inh: inhibitors of recombinant GSTO1, primary screen, counter-screen for RBBP9 inhibitor project, biochemical, fluorescence polarization. 300,000 tested, 1.1% active. activity-based probe fluorescence polarization. inhibition, % at 5.96 µM;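 active = inhibition above the campaign mean inhibition plus 3 SD, cut at about 35% in these data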;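 note: 0% = GSTO1-1 with DMSO and 100% = wells lacking GSTO1-1 enzyme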
Target sequence (P78417 whole entry, looked up): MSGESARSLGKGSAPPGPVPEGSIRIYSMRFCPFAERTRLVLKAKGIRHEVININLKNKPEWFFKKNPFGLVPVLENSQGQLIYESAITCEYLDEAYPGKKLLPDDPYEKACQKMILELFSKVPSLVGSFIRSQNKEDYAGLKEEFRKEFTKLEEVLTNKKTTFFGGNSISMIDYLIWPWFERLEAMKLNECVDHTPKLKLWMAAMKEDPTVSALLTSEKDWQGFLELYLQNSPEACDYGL
PME-1 inh: PME-1 inhibitors via competitive probe labeling, primary screen, biochemical, fluorescence polarization, FP-Rh probe, HTS; AID 2130, 2009; inhibition, % at 5.9 µM; recombinant PME-1; 320,000 tested, 0.53% active; Protein phosphatase methylesterase 1 (Homo sapiens), Q9Y570;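 active = inhibition above the campaign mean of all compounds plus 3 SD, cut at about 26% in these data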;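 note: competitive labeling of PME-1 active site by serine hydrolase directed probe; 0% = PME-1 with DMSO and 100% = wells lacking PME-1 enzyme; inhibitors block probe labeling so polarization falls and inhibition rises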
Target sequence (Q9Y570 whole entry, looked up): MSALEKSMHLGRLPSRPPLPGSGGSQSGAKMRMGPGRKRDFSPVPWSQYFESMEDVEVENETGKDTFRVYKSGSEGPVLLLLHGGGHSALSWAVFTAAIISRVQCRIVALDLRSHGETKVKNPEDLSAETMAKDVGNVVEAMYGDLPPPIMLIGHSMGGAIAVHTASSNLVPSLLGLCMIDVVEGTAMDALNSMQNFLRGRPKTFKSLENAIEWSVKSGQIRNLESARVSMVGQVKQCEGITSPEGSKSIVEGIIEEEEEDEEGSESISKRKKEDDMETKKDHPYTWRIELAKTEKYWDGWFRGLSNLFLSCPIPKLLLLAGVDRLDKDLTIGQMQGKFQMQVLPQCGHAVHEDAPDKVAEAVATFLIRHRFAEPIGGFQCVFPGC
LYPLA2 inh: LYPLA2 inhibitors, primary screen, counter-screen for PME1 inhibitor project, biochemical, fluorescence polarization, FP-Rh probe ABPP. Acyl-protein thioesterase 2 (Homo sapiens), O95372. recombinant LYPLA2. inhibition, % at 5.9 µM. 320,000 tested, 0.38% active. AID 2177, 2009;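 active = inhibition above the screen-wide mean plus 3 SD, limit set per campaign, cut at about 26% in these data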;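 note: 0% = LYPLA2 with DMSO and 100% = wells lacking LYPLA2 enzyme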
LYPLA2 confirm: LYPLA2 inhibitors, retest, confirmation, counter-screen for PME1 inhibitor project, biochemical, fluorescence polarization, FP-Rh probe ABPP; 1,100 tested, 72% active; shares compounds with LYPLA2 inh; AID 2232, 2010; recombinant LYPLA2; inhibition, % at 5.9 µM;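 active = mean inhibition across replicates above the hit cutoff set in the primary screen, cut at about 26% in these data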;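 note: blocked labeling of the enzyme by serine hydrolase FP-Rh probe lowers polarization; 0% = enzyme with DMSO and 100% = wells lacking LYPLA2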
LYPLA2 ABPP: LYPLA2 inhibitors in proteome, late-stage follow-up, gel-based competitive ABPP, fluorescence, assay provider; inhibition, % at 20 µM; rhLYPLA2 in mouse brain proteome, gel ABPP FP-Rh; shares compounds with LYPLA2 inh; 150 tested, 30% active;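 active = inhibition of LYPLA2 enzyme probe labeling above about 50%, limit read from the data; inactive = inhibition below that limit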;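 note: loss of FP-Rh probe labeling of the LYPLA2 gel band measured as band density; 0% = DMSO only control band and 100% = blank gel background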
* = called active by the depositor; nt = no result given.

SMILES	PAD4 FP inh	Fam108B inh	LYPLA1 inh	GSTO1 inh	PME-1 inh	LYPLA2 inh	LYPLA2 confirm	LYPLA2 ABPP
Cc1ncc([N+](=O)[O-])n1CC(=O)Nc1ccc2c(c1)OCO2	-6	-6	-2	3	-2	26*	25	nt
NC(=S)NNC(=O)COc1ccccc1O	-6	-3	0	16	-4	3	nt	nt
CC1=NN(c2ccccc2)C(=O)/C1=C\c1ccc(Oc2ccc([N+](=O)[O-])cc2[N+](=O)[O-])cc1	51*	6	12	77*	9	41*	31*	nt
Cc1ccc(Nc2ccc(C(N)=O)cc2[N+](=O)[O-])cc1C	1	3	10	4	11	19	nt	nt
Cc1ccc(-n2c(C)cc(C(=O)COc3cccnc3[N+](=O)[O-])c2C)cc1	-6	5	0	21	-2	31*	21	nt
C#CCOCCOCCOCCNc1nc(N2CCN(C(=O)CCCCCCCCCCNC(=O)Cn3cc(CCCCCN)nn3)CC2)nc(N2CCN(C(=O)CCCCCCCCCCNC(=O)[C@H]([C@@H](C)CC)n3cc(CCCCCN)nn3)CC2)n1	6	-4	3	0	-4	31*	23	nt
N#C/C(=N\Nc1ccc(F)cc1)C(=O)C1CC1	-4	-1	-2	3	4	4	nt	nt
COc1ccccc1NCCC(=O)O	1	-3	3	0	-1	-2	nt	nt
O=C(O)c1nn(CC(=O)N2CCN(c3ncc(C(F)(F)F)cc3Cl)CC2)c(=O)c2ccccc12	-3	-4	3	8	-8	26*	30*	nt
CCOC(=O)Nc1ccc2c(c1)N(C(=O)CN1CCN(CCO)CC1)c1ccccc1CC2	0	1	0	4	-3	-1	nt	nt
O=C(CC1SC(N2CCCCC2)=NC1=O)Nc1ccc(C(=O)NCCc2ccc(F)cc2)cc1 (centres undefined)	0	nt	2	nt	5	49*	39*	nt
COc1cccc(NC(=O)CN2C(=O)COc3ccc(C)cc32)c1	1	-1	3	5	-1	31*	29*	nt
CSc1cccc(CN2CCC(Oc3ccc(C(=O)N4CCCCC4)cc3)CC2)c1	8	-1	4	3	4	31*	9	nt
O=C(Nc1ccncc1)c1cccc(S(=O)(=O)N2CCN(c3ccc(F)cc3)CC2)c1	-1	-3	-11	-5	-5	40*	25	nt
CC(C)N(C(=O)[C@H]1CC(CC(=O)NCc2cccc(C(F)(F)F)c2)C(=O)N2CCc3c([nH]c4ccccc34)[C@]12C)C(C)C (some centres undefined)	7	nt	nt	nt	nt	nt	nt	nt
O=C(CCC(=O)N1CCN(c2ccc(Cl)c(Cl)c2)CC1)c1ccccc1	0	-3	13	-4	7	37*	31*	nt
O=C(NN=C1CCN(Cc2ccccc2)CC1)c1ccccc1O	0	2	-1	26	1	11	nt	nt
O=C(Nc1ccc(F)cc1)c1cc(S(=O)(=O)N2CCCCC2)cs1	-7	0	-6	-8	-11	1	nt	nt
CCOc1ccc(C(=O)C2CCN(C(=O)c3ccc([N+](=O)[O-])cc3)CC2)cc1	-4	0	3	2	4	33*	31*	nt
CC(=O)c1ccc(NC(=S)NCCCn2ccnc2)cc1	-5	0	-1	-3	4	5	nt	nt
COC(=O)C1=C(c2ccc(OC)cc2)OC(=O)C1(C)C	5	-4	-3	2	0	-10	nt	nt
COc1ccc(C)cc1NC(=O)C1CCN(C(=O)c2ccc(C(C)(C)C)cc2)CC1	-1	-2	10	-1	2	41*	44*	nt
CSc1ccc(C(=O)C2CCCN(C(=O)c3cc4cc(F)ccc4[nH]3)C2)cc1 (centres undefined)	0	-4	13	-5	-3	36*	41*	nt
Cc1cccc(Nc2ccc([N+](=O)[O-])cc2C(=O)O)c1	-5	3	-2	4	12	36*	43*	nt
CCCCCCCCCCCCN1[C@@H](CC(=O)O)c2cc(F)ccc2S1(=O)=O	0	1	10	18	2	58*	58*	35
SMILES	PAD4 FP inh	Fam108B inh	LYPLA1 inh	GSTO1 inh	PME-1 inh	LYPLA2 inh	LYPLA2 confirm	LYPLA2 ABPP
CNC(=O)COC(=O)c1ccc(Cl)c(S(=O)(=O)N2CCCC2)c1	6	3	3	4	1	28*	6	nt
CCCCCCCCCC(=O)Nn1cnc2ccccc2c1=O	3	-1	2	-2	-2	71*	75*	52*
Cc1ccc(C(=O)OCC(=O)NC2CCS(=O)(=O)C2)c(C)c1 (centres undefined)	-7	nt	nt	nt	nt	nt	nt	nt
COc1cc(C(=O)O)c2ccccc2n1	2	0	-2	4	-7	-6	nt	nt
CCc1ccc(S(=O)(=O)Nc2ccccn2)cc1	-3	2	1	5	-1	-4	nt	nt
COc1ccc(-c2nc(-c3cccs3)c(-c3cccs3)[nH]2)cc1OC	1	10	-3	3	13	-5	nt	nt
Cc1ccc(/C=C/C(=O)N2CCN(c3cccc(C(F)(F)F)c3)CC2)cc1	-4	-2	13	-2	-2	47*	35*	nt
CCOc1cc(CN2CCN(c3cccc(C(F)(F)F)c3)CC2)ccc1OC	7	1	-1	0	-3	-2	nt	nt
COC1=C(Nc2ccc(OC)cc2)C(=O)c2ccccc2C1=O	-15	5	5	17	11	13	nt	nt
COc1cc(/C=N/NC(=O)C(NC(=O)c2ccccc2)c2n[nH]c(=O)c3ccccc23)ccc1OCC(N)=O (centres undefined)	3	-1	-2	-17	6	78*	74*	nt

Screens deposited in PubChem BioAssay by The Scripps Research Institute Molecular Screening Center.
